In PubChem BioAssay:

These compounds were tested on wheat germ agglutinin (Triticum aestivum), Alexa647-labelled (assay: wheat germ agglutinin binders on compound microarrays, profiling panel, artefact control for SMM control-protein annotation, biochemical, small-molecule microarray, 635/667 nm fluorescence (AID 1140;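 further: score merges 667 nm feature emission with signal to noise over triplicate slides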)). Conditions: WGA-A647 binding, 635 nm fluorescence, higher = more signal.
Work on `COC(=O)[C@@]1(Cc2ccc(OC)cc2)[C@H]2c3cc(C(=O)N4CCCC4)n(Cc4nc5ccccc5[nH]4)c3C[C@H]2CN1C(=O)c1ccccc1` yielded a composite z-score of 1.14.
`COc1ccc(NC(=O)O[C@H]2[C@H](OC(=O)c3cc4ccccc4[nH]3)[C@@H](OC(=O)c3cc4ccccc4[nH]3)[C@@H](OC)O[C@@H]2CO)cc1` was tested, and the composite z-score was 0.566.
Work on `C=C(CCCC)C(=O)CC[C@@H](OC(C)=O)c1ccc(CO)o1` yielded a composite z-score of 0.201.
Compound `O=C1[C@H]2C=C(I)[C@H](C[C@@H]2OCCCCO)[C@@]12CO2` has a composite z-score of -0.428.
Work on `COCCCNC(=O)[C@@]1(Cc2ccccc2)N=C(c2ccc(OCCCO)cc2)O[C@H]1c1ccccc1CN=[N+]=[N-]` yielded a composite z-score of 1.18.
`CN(C)CCCCCCNC(=O)[C@@H]1C[C@@H]2C(=O)N3CCC[C@H]3C(=O)N2[C@@H]1c1ccc(O)cc1` was tested, and the composite z-score was 0.758.
With `COc1ccc([C@H]2C[C@H]3C(Br)=C[C@@]2(CO)C(=O)[C@]32CO2)cc1` the composite z-score was 0.138.
In the case of `C=CCNC(=O)[C@@H]1[C@H]2C(=O)O[C@H](c3ccccc3)[C@H](c3ccccc3)N2[C@H](c2ccc(OCCO)cc2)[C@@]12C(=O)N(C(=O)OCCOC)c1ccc(C#CCNC(N)=O)cc12`, the composite z-score is reported as 0.94.
`CS(=O)(=O)CCOC(=O)C1=CC(CCCO)=CC(c2ccc(CN3CCCC3)cc2)N(Cc2cccc(OC(F)(F)F)c2)C=C1C(=O)OCCS(C)(=O)=O` (stereo unspecified) gave a composite z-score of 0.404.
In the case of `COCCOC(=O)N1C(=O)[C@@]2(c3cc(C#CC4(O)CCCCCC4)ccc31)[C@H](C(=O)Nc1nc3ccccc3s1)[C@H]1C(=O)O[C@H](c3ccccc3)[C@H](c3ccccc3)N1[C@@H]2c1ccc(OCCO)cc1`, the composite z-score is reported as 0.924.
With `[N-]=[N+]=Nc1ccccc1C[C@]1(C(=O)NCC(O)CO)N=C(c2ccc(OCCCO)cc2)O[C@H]1c1ccccc1` (stereo partly specified) the composite z-score was 0.606.
`[N-]=[N+]=NCc1ccccc1C[C@@]1(C(=O)NCC(O)CO)N=C(c2ccc(OCCCO)cc2)O[C@@H]1c1ccccc1` (stereo partly specified) gave a composite z-score of 0.276.
`C=CCN1C(=O)[C@]2(O[C@H](CCO)[C@@H]([Si](C)(C)c3ccc(OC)cc3)[C@@H]2C)c2cc(N(C=O)c3ccccc3)ccc21` gave a composite z-score of 0.792.
`Cc1ccc(S(=O)(=O)N2C[C@@H](C(=O)O)[C@H](Sc3ccccc3)C[C@H]2c2ccccc2)cc1` showed a composite z-score of 1.03.
Compound `COC(=O)[C@]1(Cc2ccccc2)N=C(c2ccc(OCCCO)cc2)O[C@@H]1c1ccccc1N=[N+]=[N-]` has a composite z-score of 0.464.
Work on `C=CC[C@]1(C(N)=O)N=C(c2ccc(OCCCO)cc2)O[C@H]1c1ccccc1` yielded a composite z-score of 0.417.
`[N-]=[N+]=Nc1ccccc1[C@H]1OC(c2ccc(OCCCO)cc2)=N[C@@]1(Cc1ccccc1)C(=O)N1CCOCC1` was tested, and the composite z-score was 1.09.
`O=C1NC(=O)C2C1C=CC(C(O)c1ccc(-c3ccccc3)s1)N2Nc1ccc(Cl)cc1Cl` (stereo unspecified) showed a composite z-score of 0.865.
`NCCCCCNC(=O)[C@H]1C[C@H]2C(=O)N3CCC[C@H]3C(=O)N2[C@H]1c1ccc(O)cc1` was tested, and the composite z-score was 0.781.
For `CC(=O)n1cc(C(O)C2C=CC3C(=O)NC(=O)C3N2Nc2ccccn2)c2ccccc21` (stereo unspecified), the composite z-score was 0.0414.
Compound `CO[C@H]1O[C@H](CO)[C@@H](OC(=O)Nc2cccc(F)c2)[C@H](OC(=O)Nc2ccccc2)[C@H]1OC(=O)Nc1ccccc1` has a composite z-score of 0.662.
`CO[C@H]1O[C@H](CO)[C@@H](OC(=O)Nc2ccccc2-c2ccccc2)[C@H](OC(=O)Nc2ccccc2-c2ccccc2)[C@@H]1OC(=O)Nc1ccccc1-c1ccccc1` was tested, and the composite z-score was 0.827.
In the case of `O=C(NCc1ccccc1)[C@@H]1c2ccccc2C(=O)N(C2Cc3ccccc3C2)[C@H]1c1ccc(CO)cc1`, the composite z-score is reported as 1.1.
`O=C1C2C=CC(C(O)c3ccc(-c4ccccc4)s3)N(Nc3ccccc3)C2C(=O)N1c1ccccc1` (stereo unspecified) showed a composite z-score of 0.807.
In the case of `Cc1c(NC(=O)/C(C#N)=C/c2cccc([N+](=O)[O-])c2)c(=O)n(-c2ccccc2)n1C`, the composite z-score is reported as 0.441.
`O=C1C2C=CC(C(O)c3c(F)cccc3Cl)N(Nc3ccccc3F)C2C(=O)N1c1ccccc1` (stereo unspecified) was tested, and the composite z-score was 0.702.
`NCCCCCCNC(=O)[C@H]1C[C@H]2C(=O)N[C@@H](Cc3ccccc3)C(=O)N2[C@H]1c1cccc(OCCO)c1` gave a composite z-score of 0.961.
`CN(C)CCCC[C@@H]1NC(=O)[C@H]2C[C@@H](C(=O)NCCCCCN)[C@@H](c3cccc(OCCO)c3)N2C1=O` showed a composite z-score of 1.48.
For `O=C(NCCN1CCOCC1)[C@@H]1c2ccccc2C(=O)N(Cc2cc(C(F)(F)F)cc(C(F)(F)F)c2)[C@H]1c1ccc(CO)cc1`, the composite z-score was 0.4.
With `COc1ccc([Si](C)(C)[C@@H]2[C@@H](CC(=O)N3Cc4ccccc4C[C@H]3CO)O[C@]3(C(=O)N(Cc4cccc(N5CCC5=O)c4)c4ccccc43)[C@H]2C)cc1` the composite z-score was 0.696.
With `CN1C(=O)C2C=CC(C(O)c3c(F)cccc3Cl)N(NC(=O)OC(C)(C)C)C2C1=O` (stereo unspecified) the composite z-score was 0.634.
`O=C1OCCC/C=C\[C@H]2OC34C=CCN(c5ccc6ccccc6c5)C(=O)[C@H]3N(CCCCCO)C(=O)[C@@H]4C12` (stereo partly specified) showed a composite z-score of -0.753.
For `COc1ccc([Si](C)(C)[C@H]2[C@H](CC(=O)N3CCC[C@H]3CO)O[C@@]3(C(=O)N(Cc4cccc(N5CCOC5=O)c4)c4ccccc43)[C@@H]2C)cc1`, the composite z-score was 0.149.
In the case of `COCC(=C=CC[C@H](O)c1cccc(OCCO)c1)CCO`, the composite z-score is reported as -0.262.
For `C=CCC(OC(C)=O)[C@@H]1[C@@H](N(Cc2ccc(-c3cccc(C(F)(F)F)c3)o2)C(=O)c2cccc3ccccc23)c2cc(OCCCO)ccc2N1C(=O)Cc1ccc2ccccc2c1` (stereo partly specified), the composite z-score was 0.178.
In the case of `COCCOC(=O)N1C(=O)[C@@]2(c3ccccc31)[C@H](C(=O)N1CCCCCCC1)[C@H]1C(=O)O[C@H](c3ccccc3)[C@H](c3ccccc3)N1[C@@H]2c1ccc(OCCO)cc1`, the composite z-score is reported as 1.74.
